Screening results as filed in PubChem.
Shown are actives, neighbours in structure and some others; about 11% of the full set was active somewhere.
FBPA coupling cs = counter-screen for Giardia aldolase inhibitors: coupling enzyme system; coupling enzyme system counterscreen, AmpLite Red fluorescence; activity change, negative = inhibition, % at 58.2 µM, hits read low; 290,000 compounds, 0.67% hits; AID 2472; in the data active means activity change below about -30%
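Final compound at 57.5 uM, incubated 10 min at RT with coupling enzyme reagent (glyceraldehyde-3-phosphate), then 20 min with substrate and AmpLite Red detection. Fluorescence read at 525/598 nm; tests interference with the coupling assay, not aldolase inhibition.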
Sfp PPTase inh = Sfp phosphopantetheinyl transferase inhibition; Potency, µM, without a hit: largest response in the series, negative = inhibition, hits mostly inhibitors; AID 1490; Q9F4F7; 310,000 compounds, 3.5% hits; Biochemical Sfp PPTase activity, qHTS;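 further: the enzyme is Sfp with the accession as filed and its product quenches rhodamine fluorescence; potency means the concentration at half of the fitted maximal effect; 0% = enzyme reaction without inhibitor and -100% = no enzyme wells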
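After 15 min at room temperature with compound, 15 nM Sfp received 5 uM rhodamine-CoA plus 12.5 uM BHQ-2-ybbR (50 mM Hepes pH 7.6, 10 mM MgCl2). Rate came from the fluorescence difference over 30 min, ex 525/em 598 nm.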
Tau fibril ThT = blocks human tau fibril formation measured by thioflavin T; P10636; recombinant tau K18 P301L, heparin-induced fibrillization, ThT fluorescence; Potency, µM (top dose mostly 57.4 µM), without a hit: top-dose activity, negative = inhibition, hits mostly inhibitors; 270,000 compounds, 2.1% hits; AID 1460; further: potency means the concentration at half of the fitted maximal effect; nearly all actives have a fitted effect of over 55% in size
Target sequence (P10636 561-689 P618L limits assumed): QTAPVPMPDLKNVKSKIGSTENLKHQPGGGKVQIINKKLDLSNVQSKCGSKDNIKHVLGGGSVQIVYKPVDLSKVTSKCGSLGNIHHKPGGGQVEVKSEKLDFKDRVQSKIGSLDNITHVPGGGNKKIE
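Fibril formation assay: tau K18 P301L at 15 uM with trace Alexa 594 label, heparin inducer 20 uM, pH 7 sodium acetate buffer, 37 C for 6 hr; endpoint ThT signal.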
G9a block = G9a (human) methyltransferase inhibition. Potency, µM (titrated, usually from 102 µM), for inactives: top-dose activity, negative = inhibition, hits mostly inhibitors. G9a H3K9 monomethylation, AlphaScreen, 2 h. AID 504332. 350,000 compounds, 8.8% hits. Q96KQ7; further: potency means the concentration at half of the fitted maximal effect; nearly all actives have a fitted effect of over 75% in size
Target sequence (Q96KQ7 913-1193 limits assumed): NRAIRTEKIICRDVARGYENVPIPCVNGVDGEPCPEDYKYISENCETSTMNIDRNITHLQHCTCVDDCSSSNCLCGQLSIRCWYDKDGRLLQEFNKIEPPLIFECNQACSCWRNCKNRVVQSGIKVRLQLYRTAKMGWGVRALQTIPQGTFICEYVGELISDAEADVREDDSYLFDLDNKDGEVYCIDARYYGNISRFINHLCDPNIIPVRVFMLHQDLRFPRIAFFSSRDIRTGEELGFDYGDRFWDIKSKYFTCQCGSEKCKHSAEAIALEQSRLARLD
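Quantitative HTS format: methyltransferase activity on a biotin-tagged H3K9 peptide is measured by AlphaScreen, using a rabbit anti-monomethyl-H3K9 antibody with streptavidin donor and anti-IgG acceptor beads. Final levels are 20 nM enzyme, 500 nM peptide, 20 uM SAM; 2 h RT.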
Tau fibril FP = blocks human tau fibril formation measured by polarization; P10636; AID 1468; Potency, µM (titrated, usually from 57.7 µM), for the others: at the top dose activity, negative = inhibition, actives largely listed as inhibitors; 280,000 compounds, 0.39% hits; K18 P301L tau heparin fibrillization, Alexa594 FP, 6 h; further: potency means the concentration at half of the fitted maximal effect; nearly all actives have a fitted effect of over 55% in size
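Compound effects on tau fibrillization are measured by Alexa 594 fluorescence polarization (ex 555, em 632 nm). K18 P301L tau is used at 15 uM with 0.24 uM labeled tracer, and 20 uM heparin induces aggregation over 6 hr at 37 C.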
Tau fluor counter = counter-screen for tau fibril formation inhibitors; tau K18 P301L (four-repeat tau fragment) Alexa594 fluorescence, heparin fibrillization; Potency, µM (top dose mostly 57.7 µM), without a hit: at the top dose activity change, negative = decrease; 280,000 compounds, 0.93% hits; further: potency means the concentration at half of the fitted maximal effect; nearly all actives have a fitted effect of over 55% in size
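Human K18 P301L tau (15 uM unlabeled plus 0.24 uM Alexa 594-labeled, final) in 100 mM sodium acetate pH 7 was mixed with compound and 20 uM heparin and incubated 6 hr at 37 C.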
* hit, by the source's call; u = inconclusive; x = no result given; [ ] = dose if it differs, or a comment. Unless noted, the call rests on the fitted dose curve; in most records, active means well fitted curve in the direction sought with a large enough effect; inconclusive means small, poorly fitted or top-dose-only effect, or another doubt; inactive means no such curve, though single readings can be large; an effect the other way counts as inactive or inconclusive. Unless noted, on the % scale 0 is the no-effect control and ±100 the full control effect.

SMILES	FBPA coupling cs	Sfp PPTase inh	Tau fibril ThT	G9a block	Tau fibril FP	Tau fluor counter
CCC1=C/C(=C/c2sc3ccccc3[n+]2CC)CC(C)(C)C1	-18	35µM*	5%	5µM*	-4%	-3%
COC(=O)c1c(NC(=O)COc2ccc(Cl)cc2)sc2c1CC(C)(C)NC2(C)C	x	56µM*	x	x	x	x
COc1ccc(C)cc1NC(=O)CSc1nnc(-c2ccco2)n1Cc1ccco1	1	-19%	-12%	56µM*	2%	-6%
CCN(CC)S(=O)(=O)c1ccc2c(c1)N(CC(=O)Nc1ccc(F)cc1)C(=O)CO2	x	x	0%	-34%[59 µM]	-15%	-23%
COc1cc(CN(CCN(C)C)Cc2ccccc2)ccc1OCc1ccccc1	0	-18%	x	32µM*	x	x
N#C/C(=C\c1ccc(O)c([N+](=O)[O-])c1)c1nc2ccccc2s1	8	-25%	2.2µM*	4µM*	-1%	u
CC(=O)NC(CC(=O)NCCN1C(=O)S/C(=C\c2ccccc2)C1=O)c1ccccc1 (centres undefined)	1	-23%	-8%	56µM*	-5%	3%
Oc1c(C=Nc2ccccc2Cl)[nH]c2ccccc12	-6	u	40µM*	8.9µM*	u	u
Cc1ccc(CSc2nnc(NC(=O)C3=COCCO3)s2)cc1	x	x	x	11%[12.7 µM]	x	x
Cc1ccc(NC(=O)Cn2cc(C(=O)c3ccco3)c3ccccc32)cc1	x	x	-7%	u	u	-24%
CCOc1ccc2nc(SCC(=O)N(C)C3CCS(=O)(=O)C3)[nH]c2c1 (centres undefined)	-5	-17%	-10%	40µM*	-6%	-13%
CCCCC(=O)N/N=C/c1ccc(-c2ccc([N+](=O)[O-])cc2)o1	1	-11%	4.5µM*	-9%	9%	u
C=CCn1c(Cc2cccs2)nnc1SCC(=O)NCc1ccco1	0	8%	-20%	45µM*	2%	-13%
COc1ccc(-c2csc(NC3CCCCC3)n2)c(OC)c1	2	-27%	x	45µM*	x	x
COc1ccc2cc(C3(C)NC(=O)N(CC(=O)Nc4c(C)n(C)n(-c5ccccc5)c4=O)C3=O)ccc2c1 (centres undefined)	8	10%	10%	36%[59 µM]	-2%	3%
CCCc1cc2c(OC(=O)CC)c(-c3ccc(C(=O)OCC)o3)c(=O)oc2cc1OC	5	-14%	25µM*	-11%[59 µM]	5%	-27%
S=C(NCCCN1CCOCC1)Nc1ccc(N2CCOCC2)cc1	2	-8%	-11%	u	-1%	-4%
CCOc1ccc(S(=O)(=O)Nc2cccc(-c3ccc(N4CCCC4)nn3)c2)cc1	x	x	-9%	u	-6%	-28%
CSc1nc(-c2cccs2)c(C#N)c(=O)[nH]1	11	0%	u	45µM*	-1%	-17%
COc1ccc(S(=O)(=O)NCC(=O)N(CC(=O)NCC2CCCO2)Cc2ccc(F)cc2)cc1 (centres undefined)	-2	14%	x	14%[59 µM]	x	x
Cc1ccc(Cc2cn3cc(-c4ccc(F)cc4)nc3s2)cc1	x	x	-7%	55%[59 µM]	-11%	-13%
Cc1ccccc1C(=O)NCC(=O)OCC(=O)NC(C)C1CC2CCC1C2 (centres undefined)	x	x	x	20%[59 µM]	x	x
Cc1ccc(Cn2ncc3c(N4CCN(Cc5ccc(Cl)cc5)CC4)ncnc32)cc1	-1	3%	u	35µM*	1%	-22%
O=[N+]([O-])c1cc(/C=N/N2CCN(Cc3ccccc3)CC2)ccc1Cl	0	-3%	-14%	28µM*	-11%	-29%
Nc1ccc2nc(-c3ccc(-c4nc5ccc(N)cc5[nH]4)cc3)[nH]c2c1	-1	-6%	x	5%	x	x
SMILES	FBPA coupling cs	Sfp PPTase inh	Tau fibril ThT	G9a block	Tau fibril FP	Tau fluor counter
COc1ccc(-n2sc3c(c2=S)-c2cc(OC)ccc2NC3(C)C)cc1	2	u	u	10µM*	u	7.9µM*[quencher]
Cc1cnc(C(=O)Nc2ccc(N3CCN(C(=O)OC(C)(C)C)CC3)cc2)cn1	2	8%	1.8µM*	-26%[12.7 µM]	-7%	-21%
N/C(Cc1cccc2ccccc12)=N\OC(=O)Cc1cccs1	-40*	13%	13%	54%[59 µM]	8%	11%
O=C(NCCc1csc(-c2cccc(F)c2)n1)C(=O)Nc1cc(F)ccc1F	x	x	-1%	4%[59 µM]	-9%	-7%
Cc1cccc(C)c1NC(=O)CCS(=O)(=O)c1ccc(Br)cc1	1	13%	x	7%	x	x
CC(=O)c1cccc(NC(=O)c2oc(C)nc2C)c1	0	11%	-8%	45µM*	-14%	-11%
CCOC(=O)C1(Cc2cccc(F)c2)CCN(Cc2cnn(CC)c2)CC1	0	21%	-1%	11%	-12%	-4%
C/C(CC(=O)Nc1ccc(N(C)C)cc1)=N\NC(=O)c1ccc(Cl)cc1Cl	2	4%	x	-9%[59 µM]	x	x
FC(F)(F)c1ccc(/C=N/N2CCN(Cc3ccccc3)CC2)cc1	-2	14%	u	u	5%	-29%
CCOC(=O)c1ccc(S(=O)(=O)N2CCN(C(C)=O)CC2)cc1	1	19%	8%	-22%	13%	5%
O=C(O)c1ccc(N/N=C/c2c(F)cccc2Cl)cc1	11	9%	x	-8%	x	x
COc1cc(C2c3c(oc4ccccc4c3=O)C(=O)N2c2nncs2)cc(OC)c1OC (centres undefined)	x	x	u	-6%[59 µM]	-9%	-13%
Cc1ccc(C2(CCNCc3ccc(N(C)C)cc3)CCOC(C(C)C)C2)cc1 (centres undefined)	0	14%	-4%	u	4%	-3%
O=C(c1ccc2c(c1)N(Cc1ccccc1F)C(=O)c1ccccc1S2=O)N1CCCCC1 (centres undefined)	x	x	-7%	-33%[59 µM]	1%	-11%
Cc1cc(C)cc(OCC(=O)N2N=C(C(F)(F)F)CC2(O)C(C)(C)C)c1 (centres undefined)	0	u	-16%	1.6µM*	4%	-6%
CC(C)CC(=O)NC(=S)Nc1cccc2nsnc12	-16	u	u	35µM*	-3%	-15%
CC(=O)CC(=O)Nc1ccc2ccccc2c1	-1	10%	-9%	8%[59 µM]	6%	-1%
Cc1cccc(N2CCN(CCCNc3ncnc4onc(-c5ccc(F)cc5)c34)CC2C)c1 (centres undefined)	x	x	-14%	u	0%	u
CC1=CC(C)(C)N(C(=O)CSc2nnc(N)s2)c2cc(C)c(C)cc21	1	28%	-13%	74%[59 µM]	8%	-10%
Cc1cccc(NS(=O)(=O)c2cccs2)c1	-8	8%	-9%	-8%[12.7 µM]	6%	-10%
CCOC(=O)Cc1csc(NC(=O)CCCc2ccccc2)n1	-6	u	x	50µM*	x	x
CC(C)(C)Sc1ccc2nc3c(n2c1)CCCC3	1	-12%	-15%	50µM*	-1%	-11%
c1ccc(-c2nnc(CN3CCCCC3)o2)cc1	-1	u	x	3%	x	x
Cc1ccccc1CS(=O)(=O)c1nnc([C@H](Cc2ccccc2)NC(=O)OC(C)(C)C)o1	-12	7.9µM*	15%	40µM*	-2%	-4%
CC12CCC(C(=O)NNc3ccc([N+](=O)[O-])cc3)(OC1=O)C2(C)C (centres undefined)	2	14%	7%	4%	3%	11%
